Data published in the antibiotic and cytotoxicity screens of Wong et al. (2023).
Hit rate of the full screen: of about 39,000 compounds, about 3,300 (8.5%) were called active. Many of the other results were omitted from the sample, so actives are more common in it than they were.

Test system: HepG2
Assay: cytotoxicity call (relative viability < 0.9)
Settings: 10 µM

Which cytotoxicity call does the source give for `O=C(O)C12CC(C1)C2` here?
The cytotoxicity call was “inactive”.

For `C[C@@H]1CCCCO[C@@H](CN(C)Cc2ccc3c(c2)OCO3)[C@H](C)CN([C@H](C)CO)C(=O)c2cc(NC(=O)C3CCCCC3)ccc2O1`, which cytotoxicity call is on record?
Its cytotoxicity call is “inactive”.

With `COc1ccc(CN(C)C[C@@H]2OCCCC[C@@H](C)Oc3ccc(NC(=O)NC(C)C)cc3C(=O)N([C@H](C)CO)C[C@@H]2C)cc1` as the molecule, how does the cytotoxicity call read?
Its cytotoxicity call is “inactive”.

For `C[C@@H]1CCCCO[C@H](CN(C)C(=O)C2CCCCC2)[C@H](C)CN([C@@H](C)CO)C(=O)c2cc(NC(=O)Cc3ccccc3)ccc2O1`, which cytotoxicity call is on record?
Its cytotoxicity call is “inactive”.

Which cytotoxicity call does the source give for `COc1ccccc1CNC(=O)C[C@H]1C[C@H]2c3cc(NC(=O)c4ccc5c(c4)OCO5)ccc3O[C@H]2[C@@H](CO)O1` here?
Its cytotoxicity call is “inactive”.

`Cc1ccc(S(=O)(=O)Nc2ccc3c(c2)C(=O)N([C@@H](C)CO)C[C@H](C)[C@H](CN(C)C(=O)NC2CCCCC2)OCCCC[C@@H](C)O3)cc1` was tested. Which cytotoxicity call did it give?
The cytotoxicity call was “inactive”.

Which cytotoxicity call does the source give for `C[C@@H]1CCCCO[C@H](CN(C)Cc2ccc(Cl)c(Cl)c2)[C@@H](C)CN([C@@H](C)CO)C(=O)c2cc(NS(=O)(=O)c3ccccc3)ccc2O1` here?
Its cytotoxicity call is “active”.

For `CN1CCN(c2ccc(OC(F)(F)F)c(Nc3ncc4c(n3)-c3c(c(C(N)=O)nn3CCO)CC4)c2)CC1`, which cytotoxicity call is on record?
The cytotoxicity call was “active”.

`CC(C)NC(=O)Nc1ccc2c(c1)CC(=O)N([C@@H](C)CO)C[C@@H](C)[C@@H](CN(C)Cc1ccc(-c3ccccc3)cc1)O2` was tested. Which cytotoxicity call did it give?
The cytotoxicity call was “inactive”.

How did the cytotoxicity call turn out when `COc1ccc(NC(=O)Nc2cccc3c2O[C@@H](CN(C)S(C)(=O)=O)[C@H](C)CN([C@H](C)CO)C3=O)cc1` was run?
The cytotoxicity call was “inactive”.

Which cytotoxicity call does the source give for `CC(C)(CO)c1cc2cc(NC(=O)C3(c4ccc5c(c4)OC(F)(F)O5)CC3)c(F)cc2n1C[C@@H](O)CO` here?
Its cytotoxicity call is “inactive”.

`C[C@@H]1CCCCO[C@H](CN(C)S(=O)(=O)c2cn(C)cn2)[C@@H](C)CN([C@@H](C)CO)C(=O)c2cc(NS(=O)(=O)c3cn(C)cn3)ccc2O1` was tested. Which cytotoxicity call did it give?
Its cytotoxicity call is “inactive”.

Which cytotoxicity call does the source give for `Cc1ccc(S(=O)(=O)N(C)C[C@@H]2Oc3ncc(C#Cc4cccc(F)c4)cc3C(=O)N([C@H](C)CO)C[C@@H]2C)cc1` here?
Its cytotoxicity call is “active”.

With `C[C@@H]1CCCCO[C@@H](CN(C)C(=O)c2ccccc2)[C@H](C)CN([C@H](C)CO)C(=O)c2cc(NS(=O)(=O)c3ccccc3)ccc2O1` as the molecule, how does the cytotoxicity call read?
The cytotoxicity call was “inactive”.

With `C[C@H]1CN([C@@H](C)CO)C(=O)c2cccc(NC(=O)c3ccc(-c4nccs4)cc3)c2O[C@H]1CN(C)Cc1ccc(C(=O)Nc2ccccc2N)cc1` as the molecule, how does the cytotoxicity call read?
Its cytotoxicity call is “inactive”.

How did the cytotoxicity call turn out when `C[C@H](CO)N1C[C@H](C)[C@@H](CN(C)S(=O)(=O)c2ccc(Cl)cc2)OCCCC[C@H](C)Oc2ccc(NC(=O)Nc3ccc4c(c3)OCO4)cc2C1=O` was run?
The cytotoxicity call was “inactive”.

Which cytotoxicity call does the source give for `C[C@H]1CCCCO[C@@H](CN(C)CC2CCCCC2)[C@@H](C)CN([C@@H](C)CO)C(=O)c2cc(NC(=O)c3ccccc3)ccc2O1` here?
The cytotoxicity call was “inactive”.

Which cytotoxicity call does the source give for `O=C(C[C@@H]1C[C@H]2c3cc(NS(=O)(=O)c4ccc(F)cc4)ccc3O[C@H]2[C@H](CO)O1)NCCc1ccccc1` here?
Its cytotoxicity call is “inactive”.

Which cytotoxicity call does the source give for `COc1ccc(S(=O)(=O)Nc2cccc3c2O[C@@H](CN(C)S(=O)(=O)c2cccs2)[C@@H](C)CN([C@H](C)CO)C3=O)cc1` here?
Its cytotoxicity call is “inactive”.

`Cc1ccccc1S(=O)(=O)N1C[C@@H](O)COC[C@@H]2O[C@@H](CC(=O)N3CCOCC3)CC[C@H]21` was tested. Which cytotoxicity call did it give?
Its cytotoxicity call is “inactive”.

How did the cytotoxicity call turn out when `Cc1ccccc1S(=O)(=O)N(C)C[C@@H]1Oc2ccc(NC(=O)Nc3ccc(Cl)c(Cl)c3)cc2CC(=O)N([C@@H](C)CO)C[C@@H]1C` was run?
The cytotoxicity call was “active”.

How did the cytotoxicity call turn out when `CC1(C(=O)O)CCC2(C)CCC3(C)C(=CC(=O)C4C5(C)CCC(O)C(C)(C)C5CCC43C)C2C1` (stereo unspecified) was run?
The cytotoxicity call was “inactive”.

For `C=C1SC(Nc2c(C)cccc2C)=NC12CCCCC2`, which cytotoxicity call is on record?
The cytotoxicity call was “active”.

With `C[C@@H]1CCCCO[C@H](CN(C)Cc2ccc(C(F)(F)F)cc2)[C@@H](C)CN([C@@H](C)CO)C(=O)c2cc(NC(=O)Cc3ccccc3)ccc2O1` as the molecule, how does the cytotoxicity call read?
Its cytotoxicity call is “inactive”.

With `C[C@@H]1CN([C@H](C)CO)C(=O)c2cc(NC(=O)CCC(F)(F)F)ccc2O[C@@H](C)CCCCO[C@@H]1CN(C)CC1CCCCC1` as the molecule, how does the cytotoxicity call read?
Its cytotoxicity call is “inactive”.

For `Cc1[nH]c2ncnn2c(=O)c1NS(C)(=O)=O`, which cytotoxicity call is on record?
Its cytotoxicity call is “inactive”.

For `C/C=C(/C)C(=O)O[C@@H]1[C@H](OC(C)=O)[C@]2(CO)[C@H](O)C[C@]3(C)C(=CC[C@H]4[C@@]5(C)CC[C@H](O[C@@H]6O[C@H](C(=O)O)[C@@H](O[C@@H]7O[C@H](CO)[C@@H](O)[C@H](O)[C@H]7O)[C@H](O)[C@H]6O[C@@H]6O[C@H](CO)[C@@H](O)[C@H](O)[C@H]6O)[C@](C)(CO)[C@@H]5CC[C@]43C)[C@@H]2CC1(C)C`, which cytotoxicity call is on record?
Its cytotoxicity call is “inactive”.

Which cytotoxicity call does the source give for `Cc1noc(C)c1NC(=O)Nc1ccc2c(c1)C(=O)N([C@H](C)CO)C[C@H](C)[C@@H](CN(C)S(=O)(=O)c1ccccc1)OCCCC[C@@H](C)O2` here?
The cytotoxicity call was “inactive”.

Which cytotoxicity call does the source give for `NCc1cccc2c1OCCCO2` here?
The cytotoxicity call was “inactive”.

With `C[C@@H]1CCCCO[C@H](CN(C)C(=O)NC2CCCCC2)[C@@H](C)CN([C@@H](C)CO)C(=O)c2cc(NC(=O)c3ccncc3)ccc2O1` as the molecule, how does the cytotoxicity call read?
Its cytotoxicity call is “inactive”.

`C[C@@H]1CN([C@H](C)CO)S(=O)(=O)c2ccc(-c3cccc(F)c3)cc2O[C@@H]1CN(C)S(C)(=O)=O` was tested. Which cytotoxicity call did it give?
Its cytotoxicity call is “inactive”.

For `C[C@H]1CN([C@@H](C)CO)C(=O)Cc2cc(NS(=O)(=O)c3ccccc3)ccc2O[C@H]1CN(C)S(=O)(=O)c1cn(C)cn1`, which cytotoxicity call is on record?
The cytotoxicity call was “inactive”.

How did the cytotoxicity call turn out when `C[C@H]1CN([C@@H](C)CO)C(=O)Cc2cc(NC(=O)Nc3ccc(Cl)c(Cl)c3)ccc2O[C@H]1CN(C)S(=O)(=O)c1ccc(Cl)cc1` was run?
The cytotoxicity call was “active”.

`C[C@@H]1CN([C@H](C)CO)C(=O)c2cc(Br)cnc2O[C@H]1CN(C)C(=O)Nc1ccc(F)cc1` was tested. Which cytotoxicity call did it give?
The cytotoxicity call was “inactive”.

Which cytotoxicity call does the source give for `C[C@H]1CN([C@@H](C)CO)C(=O)c2cc(NC(=O)CCCN(C)C)ccc2O[C@H]1CN(C)S(=O)(=O)c1ccccc1` here?
Its cytotoxicity call is “inactive”.

How did the cytotoxicity call turn out when `COc1ccc(S(=O)(=O)N(C)C[C@H]2Oc3c(NC(=O)c4ccncc4)cccc3C(=O)N([C@H](C)CO)C[C@H]2C)cc1` was run?
The cytotoxicity call was “inactive”.

With `C[C@@H]1CCCCO[C@@H](CN(C)Cc2ccc(Cl)c(Cl)c2)[C@H](C)CN([C@H](C)CO)C(=O)c2cc(NC(=O)NC3CCCCC3)ccc2O1` as the molecule, how does the cytotoxicity call read?
The cytotoxicity call was “inactive”.

`CN1C(=O)c2cc(NC(=O)c3ccno3)ccc2OC[C@H]2O[C@@H](CC(=O)NC3Cc4ccccc4C3)CC[C@@H]21` was tested. Which cytotoxicity call did it give?
The cytotoxicity call was “inactive”.

With `C[C@@H]1CN([C@@H](C)CO)C(=O)c2cc(NC(=O)CCCN(C)C)ccc2O[C@@H]1CN(C)Cc1ccc(Oc2ccccc2)cc1` as the molecule, how does the cytotoxicity call read?
Its cytotoxicity call is “active”.

How did the cytotoxicity call turn out when `NCc1c[nH]nc1-c1ccccc1` was run?
The cytotoxicity call was “inactive”.

Which cytotoxicity call does the source give for `C[C@@H]1CN([C@H](C)CO)C(=O)c2cccc(NC(=O)C3CCOCC3)c2O[C@@H]1CN(C)Cc1ccncc1` here?
The cytotoxicity call was “inactive”.

How did the cytotoxicity call turn out when `C[C@H]1CN([C@@H](C)CO)C(=O)Cc2cc(NC(=O)C3CC3)ccc2O[C@@H]1CN(C)S(=O)(=O)c1ccccc1` was run?
Its cytotoxicity call is “inactive”.

For `Cc1ccc(S(=O)(=O)N(C)C[C@H]2OCCCC[C@@H](C)Oc3ccc(NC(=O)Nc4ccc(F)cc4)cc3C(=O)N([C@@H](C)CO)C[C@H]2C)cc1`, which cytotoxicity call is on record?
Its cytotoxicity call is “active”.

How did the cytotoxicity call turn out when `Cc1ccc(S(=O)(=O)Nc2ccc3c(c2)C(=O)N([C@@H](C)CO)C[C@@H](C)[C@H](CN(C)S(=O)(=O)c2ccc(C)cc2)OCCCC[C@@H](C)O3)cc1` was run?
The cytotoxicity call was “active”.

`C[C@@H]1CN([C@H](C)CO)C(=O)c2cccc(NC(=O)Nc3ccc(C(F)(F)F)cc3)c2O[C@@H]1CN(C)S(=O)(=O)c1ccc(Cl)cc1` was tested. Which cytotoxicity call did it give?
Its cytotoxicity call is “inactive”.

For `CC(C)NC(=O)NCC[C@@H]1CC[C@@H](NC(=O)CN(C)C)[C@@H](CO)O1`, which cytotoxicity call is on record?
The cytotoxicity call was “inactive”.

Which cytotoxicity call does the source give for `O=C(O)Cn1nnc(-c2ccccc2)n1` here?
The cytotoxicity call was “inactive”.

With `C[C@@H]1CN([C@H](C)CO)C(=O)c2cccc(NS(C)(=O)=O)c2O[C@H]1CN(C)Cc1ccc(C(=O)Nc2ccccc2N)cc1` as the molecule, how does the cytotoxicity call read?
The cytotoxicity call was “inactive”.

How did the cytotoxicity call turn out when `COc1cccc(S(=O)(=O)Nc2ccc3c(c2)C(=O)N(C)C[C@H](OC)[C@@H](C)CN(C(=O)Cc2cccnc2)[C@@H](C)CO3)c1` was run?
The cytotoxicity call was “inactive”.

Which cytotoxicity call does the source give for `C[C@H]1CN([C@@H](C)CO)S(=O)(=O)c2ccc(C#Cc3cccc(F)c3)cc2O[C@H]1CN(C)CC1CC1` here?
The cytotoxicity call was “inactive”.

How did the cytotoxicity call turn out when `COc1ccc(NC(=O)N[C@H]2CC[C@@H](CCNC(=O)CN3CCOCC3)O[C@@H]2CO)cc1` was run?
Its cytotoxicity call is “inactive”.

`O=C(C[C@@H]1C[C@@H]2c3cc(NC(=O)Cc4ccncc4)ccc3O[C@@H]2[C@H](CO)O1)NCc1cccc(F)c1` was tested. Which cytotoxicity call did it give?
The cytotoxicity call was “inactive”.

How did the cytotoxicity call turn out when `C[C@H](CO)N1C[C@H](C)[C@@H](CN(C)C(=O)Nc2ccc(C(F)(F)F)cc2)Oc2ccc(NC(=O)Nc3ccc(F)cc3)cc2CC1=O` was run?
Its cytotoxicity call is “active”.

`O=c1ccc2c[nH][nH]c-2c1` was tested. Which cytotoxicity call did it give?
The cytotoxicity call was “inactive”.

For `Cc1ccc(S(=O)(=O)N(C)C[C@H]2Oc3ccc(NS(C)(=O)=O)cc3CC(=O)N([C@@H](C)CO)C[C@H]2C)cc1`, which cytotoxicity call is on record?
Its cytotoxicity call is “inactive”.

For `C[C@@H]1CCCCO[C@H](CN(C)Cc2ccncc2)[C@H](C)CN([C@H](C)CO)C(=O)c2cc(NC(=O)Nc3ccc(C(F)(F)F)cc3)ccc2O1`, which cytotoxicity call is on record?
Its cytotoxicity call is “active”.

For `C[C@@H]1CCCCO[C@@H](CN(C)C(=O)Cc2ccccc2)[C@@H](C)CN([C@H](C)CO)C(=O)c2cc(NS(=O)(=O)c3ccc(F)cc3)ccc2O1`, which cytotoxicity call is on record?
The cytotoxicity call was “inactive”.

With `C[C@@H]1CN([C@@H](C)CO)C(=O)Cc2cc(NC(=O)Nc3ccc(C(F)(F)F)cc3)ccc2O[C@H]1CN(C)Cc1ccc(Oc2ccccc2)cc1` as the molecule, how does the cytotoxicity call read?
Its cytotoxicity call is “inactive”.

For `O=C1CN(S(=O)(=O)Cc2ccccc2)C[C@@H]2[C@@H](c3ccc(C#Cc4ccc(F)cc4)cc3)[C@@H](CO)N12`, which cytotoxicity call is on record?
The cytotoxicity call was “active”.

With `C[C@@H]1CN([C@@H](C)CO)S(=O)(=O)c2ccc(Br)cc2O[C@H]1CN(C)C(=O)c1ccccc1F` as the molecule, how does the cytotoxicity call read?
The cytotoxicity call was “inactive”.

Which cytotoxicity call does the source give for `COc1ccc([Si](C)(C)[C@H]2[C@H](CC(=O)N3CCC[C@H]3CO)O[C@@]3(C(=O)N(Cc4cccc(N5C(=O)c6cccc7cccc5c67)c4)c4ccccc43)[C@@H]2C)cc1` here?
The cytotoxicity call was “inactive”.

How did the cytotoxicity call turn out when `COc1c(C)c2c(c(O)c1CC=C(C)CCC(=O)O)C(=O)OC2` was run?
The cytotoxicity call was “active”.
